Data on 37 molecules can be found in PubChem BioAssay (NCI).

About 83,000 compounds went through this panel and 20% of them were active in at least one assay; those are over-represented in the sample as a whole.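 Values shown are percent growth following 48 h exposure of cells in 96-well plates to a single concentration of compound; below 10 was considered active.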 Activity calls are given as the source filed them.

The first assay has as its system T-47D breast. Briefly: NCI-60 one-dose screen, 48 h (100 = growth as untreated, 0 = no growth, -100 = all killed). The note with it: 10 µM unless noted.
As to `CCN(CC)c1ccc(C(=O)c2ccccc2)cc1`, the growth was 83.3% (inactive).
For `NC1=NN=C(N)C1=Cc1cc2ccccc2n2nnnc12`, the growth is 88.4% (inactive).
For `Fc1ccc(-c2cn3c(nc4ccccc43)c(-c3ccccc3)n2)cc1`, the growth is 86.2% (inactive).
As for `CCNc1nc2ccc(Nc3ccnc4cc(Cl)ccc34)cc2[nH]1`, the growth was 100% (inactive).
With `O=S(=O)(NCCNc1nccc(-c2c(-c3cccc(O)c3)nc3occn23)n1)c1cccc(F)c1`, the growth was 73.7% (inactive).
The same measure, in the same setting: the figure for `COC(=O)/C=C1\S/C(=N\NC(=O)c2cc3ccc2/C=C\c2ccc(cc2)/C=C\3)N(c2ccccc2)C1=O` is -38.2% (active).
As to `CCOC(=O)c1cc(C(=O)c2ccc(OC)c(OC)c2)n2c1ccc1ccccc12`, the growth is 85.3% (inactive).
Regarding `CCOC(=O)c1cc(C#N)n2ccc3ccccc3c12`, the growth is 104% (inactive).
Regarding `O=C1/C=C/[C@@H](O)[C@@H]2C[C@@H](O)C[C@H]2/C=C/CCC[C@H](CCc2ccc3ncccc3c2)O1`, the growth is 0.682% (active).
Consider `N#CC1=C(N)Oc2c(ccc3ccccc23)C1c1ccccc1Cl` (centres undefined), for which the growth was 66.5% (inactive).
Take `O=C(O)c1ccc(NCc2cn(-c3ccc(C(F)(F)F)cc3)nc2-c2ccc(C(=O)O)cc2)cc1`: the growth is 100% (inactive).
Still for that read-out and setting: the figure for `COc1cccc(C(=O)NNc2nc(Cl)nc(N3CCN(C(c4ccccc4)c4ccccc4)CC3)n2)c1` is 83.3% (inactive).
In the case of `N#C/C(=C\c1ccc(Cl)cc1)n1nnc2cc(F)c(F)cc21`, the growth is 19.8% (inactive).
The same measure, in the same setting: the result for `COc1ccc(C(=O)C2C(C#N)C(C#N)C3c4ccccc4C=CN23)cc1` (centres undefined) reads 61.5% (inactive); that for `COc1cc(/C=N/NC(=O)c2cnn3c2NC(c2ccccc2)C3)ccc1Oc1ccccc1` (centres undefined), 28.6% (inactive); that for `C[C@H](c1nc2ccc(N)cc2[nH]1)[C@H]1CC[C@H]2[C@@H]3CCC4=CC(=O)CC[C@]4(C)[C@H]3CC[C@]12C`, 77.8% (inactive).
As to `COc1cc(C2C3=C(COC3=O)N(CCO)c3cc4c(cc32)CCC4)cc(OC)c1OC` (centres undefined), the growth was 54.1% (inactive).
Take `Cc1ccc(NC(C(=O)c2ccccc2)c2ccccc2)cc1` (centres undefined): the growth was 25.9% (inactive).
Consider `OCc1cnccc1NCCCOc1ccccc1`, for which the growth was 101% (inactive).
As to `Cn1cc(CC2CC(=O)N(c3ccccc3)C2=O)sc1=NC(=O)c1ccccc1` (centres undefined), the growth is 91.1% (inactive).
Take `OCc1cnc2ccccc2c1NC1CCCCCC1`: the growth was 65% (inactive).
Take `Cc1cccc(NC(=O)Nc2ccc(-n3cnc4cc(-c5ccc(O)cc5)ccc43)cc2)c1`: the growth is 4.01% (active).
Regarding `COc1ccc(/C=N/NC(=O)c2cnn3c2NC(c2ccccc2)C3)cc1OC` (centres undefined), the growth is 56% (inactive).
As for `Cc1c(C)c([N+](=O)[O-])c(C)c([N+](=O)[O-])c1C`, the growth is 113% (inactive).
Consider `COc1c(Cl)c2c(c(OC)c1OC)-c1ccc(SC)c(=O)cc1[C@@H](NC(=O)OCC(F)(F)F)CC2`, for which the growth is 43.1% (inactive).
Still for that read-out and setting: the figure for `O=C(/C=C/c1ccc(Cl)cc1)c1ccc(NC(=O)N2CCN(c3cc4c(cc3F)c(=O)c(C(=O)O)cn4C3CC3)CC2)cc1` is 76.4% (inactive).
As for `CCOc1ccc(/C=N/Nc2cc(C)nc3ccc(Br)cc23)cc1`, the growth was 89.2% (inactive).
In the case of `CNC(=O)c1cncc(Cn2nc(C)c(NC(=O)c3ccc(COc4ccc(C(F)(F)F)cc4C)cc3)c2C)c1`, the growth is 29.7% (inactive).
As for `COc1ccc(C(=O)c2nc3ccccc3n2CC(=O)c2ccc(F)cc2)cc1`, the growth was 91.6% (inactive).
With `CN1CCN(c2ccc(NC3=C(Cl)C(=O)c4ncccc4C3=O)cc2C(F)(F)F)CC1`, the growth is -19.7% (active).
In the case of `COc1ccccc1NS(=O)(=O)c1cccc(C(=O)Nc2ccc(Br)cc2)c1`, the growth is 21.2% (inactive).
With `CCNC(=O)Oc1ccc(/C(=C(\C)c2ccccc2)c2ccc(OCCN(CC)CC)cc2)cc1`, the growth is 46.3% (inactive).
Still for that read-out and setting: the result for `Oc1ccc(C2c3ccccc3Oc3ccccc32)c2cccnc12` reads 31.1% (inactive); that for `COc1ccc2c(c1)oc1c(C)c3c(c(C)c12)C(=O)N(N)C3=O`, 44.3% (inactive); that for `C[C@H]1[C@H]2[C@H]3CC[C@@H]4[C@@]5(C)CC[C@H](O)C(C)(C)[C@@H]5CC[C@@]4(C)[C@]3(C)CC[C@]23CO[C@]1(C)[C@@H](C(=O)/C=C\c1ccco1)C3`, 84.8% (inactive).
For the molecule `COc1ccc(C/C(C)=C(/c2ccc(OCCCN(C)C)cc2)c2ccc(OC(C)=O)cc2)cc1`, the growth is 56.4% (inactive).
With `CC1(C)CC[C@]23CC[C@]4(C)[C@H](CC[C@@H]5[C@@]6(C)CCCNC(C)(C)[C@@H]6CC[C@]54C)[C@H]2[C@H]1OC3`, the growth was 2.46% (active).

Another assay relates to BT-549 breast. The assay is described as above. The note with it: 10 µM unless noted.
With `CCN(CC)c1ccc(C(=O)c2ccccc2)cc1`, the growth is 109% (inactive).
The same measure, in the same setting: the result for `NC1=NN=C(N)C1=Cc1cc2ccccc2n2nnnc12` reads 94.7% (inactive); that for `Fc1ccc(-c2cn3c(nc4ccccc43)c(-c3ccccc3)n2)cc1`, 105% (inactive); that for `CCNc1nc2ccc(Nc3ccnc4cc(Cl)ccc34)cc2[nH]1`, 86.8% (inactive).
Regarding `O=S(=O)(NCCNc1nccc(-c2c(-c3cccc(O)c3)nc3occn23)n1)c1cccc(F)c1`, the growth is 104% (inactive).
Same read-out and setting: the result for `COC(=O)/C=C1\S/C(=N\NC(=O)c2cc3ccc2/C=C\c2ccc(cc2)/C=C\3)N(c2ccccc2)C1=O` reads 35.5% (inactive); that for `CCOC(=O)c1cc(C(=O)c2ccc(OC)c(OC)c2)n2c1ccc1ccccc12`, 100% (inactive).
Consider `CCOC(=O)c1cc(C#N)n2ccc3ccccc3c12`, for which the growth is 113% (inactive).
On the same count and under the same terms, the figure for `O=C1/C=C/[C@@H](O)[C@@H]2C[C@@H](O)C[C@H]2/C=C/CCC[C@H](CCc2ccc3ncccc3c2)O1` is 7.66% (active); for `N#CC1=C(N)Oc2c(ccc3ccccc23)C1c1ccccc1Cl` (centres undefined) it is 20.7% (inactive).
On the same count and under the same terms, the result for `O=C(O)c1ccc(NCc2cn(-c3ccc(C(F)(F)F)cc3)nc2-c2ccc(C(=O)O)cc2)cc1` reads 108% (inactive); that for `COc1cccc(C(=O)NNc2nc(Cl)nc(N3CCN(C(c4ccccc4)c4ccccc4)CC3)n2)c1`, 81.6% (inactive).
On the same count and under the same terms, the result for `N#C/C(=C\c1ccc(Cl)cc1)n1nnc2cc(F)c(F)cc21` reads 11.7% (inactive); that for `COc1ccc(C(=O)C2C(C#N)C(C#N)C3c4ccccc4C=CN23)cc1` (centres undefined), 95% (inactive); that for `COc1cc(/C=N/NC(=O)c2cnn3c2NC(c2ccccc2)C3)ccc1Oc1ccccc1` (centres undefined), 6.76% (active).
In the case of `C[C@H](c1nc2ccc(N)cc2[nH]1)[C@H]1CC[C@H]2[C@@H]3CCC4=CC(=O)CC[C@]4(C)[C@H]3CC[C@]12C`, the growth is 70% (inactive).
For `COc1cc(C2C3=C(COC3=O)N(CCO)c3cc4c(cc32)CCC4)cc(OC)c1OC` (centres undefined), the growth is -9.83% (active).
Turning to `Cc1ccc(NC(C(=O)c2ccccc2)c2ccccc2)cc1` (centres undefined), the growth was 42.2% (inactive).
Turning to `OCc1cnccc1NCCCOc1ccccc1`, the growth is 108% (inactive).
Still for that read-out and setting: the figure for `Cn1cc(CC2CC(=O)N(c3ccccc3)C2=O)sc1=NC(=O)c1ccccc1` (centres undefined) is 87.2% (inactive); for `OCc1cnc2ccccc2c1NC1CCCCCC1` it is 105% (inactive).
Still for that read-out and setting: the result for `Cc1cccc(NC(=O)Nc2ccc(-n3cnc4cc(-c5ccc(O)cc5)ccc43)cc2)c1` reads 70.8% (inactive); that for `COc1ccc(/C=N/NC(=O)c2cnn3c2NC(c2ccccc2)C3)cc1OC` (centres undefined), 42.3% (inactive).
In the case of `Cc1c(C)c([N+](=O)[O-])c(C)c([N+](=O)[O-])c1C`, the growth is 95.8% (inactive).
On the same count and under the same terms, the figure for `COc1c(Cl)c2c(c(OC)c1OC)-c1ccc(SC)c(=O)cc1[C@@H](NC(=O)OCC(F)(F)F)CC2` is 5.25% (active).
For `O=C(/C=C/c1ccc(Cl)cc1)c1ccc(NC(=O)N2CCN(c3cc4c(cc3F)c(=O)c(C(=O)O)cn4C3CC3)CC2)cc1`, the growth was 52.2% (inactive).
Take `CCOc1ccc(/C=N/Nc2cc(C)nc3ccc(Br)cc23)cc1`: the growth was 91.3% (inactive).
As to `CNC(=O)c1cncc(Cn2nc(C)c(NC(=O)c3ccc(COc4ccc(C(F)(F)F)cc4C)cc3)c2C)c1`, the growth is 32.4% (inactive).
In the case of `COc1ccc(C(=O)c2nc3ccccc3n2CC(=O)c2ccc(F)cc2)cc1`, the growth is 93.2% (inactive).
Still for that read-out and setting: the figure for `CN1CCN(c2ccc(NC3=C(Cl)C(=O)c4ncccc4C3=O)cc2C(F)(F)F)CC1` is 89.8% (inactive); for `COc1ccccc1NS(=O)(=O)c1cccc(C(=O)Nc2ccc(Br)cc2)c1` it is 37.2% (inactive); for `CCNC(=O)Oc1ccc(/C(=C(\C)c2ccccc2)c2ccc(OCCN(CC)CC)cc2)cc1` it is 76.1% (inactive).
`Oc1ccc(C2c3ccccc3Oc3ccccc32)c2cccnc12`: the growth is 29.3% (inactive).
In the case of `COc1ccc2c(c1)oc1c(C)c3c(c(C)c12)C(=O)N(N)C3=O`, the growth was -43.5% (active).
On the same count and under the same terms, the result for `C[C@H]1[C@H]2[C@H]3CC[C@@H]4[C@@]5(C)CC[C@H](O)C(C)(C)[C@@H]5CC[C@@]4(C)[C@]3(C)CC[C@]23CO[C@]1(C)[C@@H](C(=O)/C=C\c1ccco1)C3` reads 105% (inactive).
With `COc1ccc(C/C(C)=C(/c2ccc(OCCCN(C)C)cc2)c2ccc(OC(C)=O)cc2)cc1`, the growth is 89% (inactive).
Consider `CC1(C)CC[C@]23CC[C@]4(C)[C@H](CC[C@@H]5[C@@]6(C)CCCNC(C)(C)[C@@H]6CC[C@]54C)[C@H]2[C@H]1OC3`, for which the growth is 76.4% (inactive).
